# CBFb-RUNX1 inh: qHTS Assay for Compounds Blocking the Interaction Between CBF-beta and RUNX1 for the Treatment of Acute Myeloid Leukemia | Runt-related transcription factor 1 (Homo sapiens) + Core-binding factor subunit beta … | AlphaScreen CBFb-His/RUNX1-biotin binding, biochemical | Potency, µM (series often up to 59.8 µM), for inactives: at the top dose activity, negative = inhibition, usual class: inhibitors | 230,000 tested, under 10 active; also: % of control where 0% means no effect
# Target sequence (Q01196 whole entry, looked up): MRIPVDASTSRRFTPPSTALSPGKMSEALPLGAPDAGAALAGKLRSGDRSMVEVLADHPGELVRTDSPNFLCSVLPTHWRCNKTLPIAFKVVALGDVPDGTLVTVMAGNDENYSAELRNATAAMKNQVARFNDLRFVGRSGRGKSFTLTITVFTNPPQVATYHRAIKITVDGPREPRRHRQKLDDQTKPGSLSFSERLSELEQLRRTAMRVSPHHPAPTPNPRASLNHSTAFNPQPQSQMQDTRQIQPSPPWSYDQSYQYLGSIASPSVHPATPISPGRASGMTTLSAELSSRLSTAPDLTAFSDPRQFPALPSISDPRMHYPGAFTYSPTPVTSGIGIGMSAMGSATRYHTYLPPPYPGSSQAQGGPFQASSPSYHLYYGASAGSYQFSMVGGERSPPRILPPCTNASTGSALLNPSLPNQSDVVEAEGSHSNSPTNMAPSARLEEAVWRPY
# Target sequence (Q13951 whole entry, looked up): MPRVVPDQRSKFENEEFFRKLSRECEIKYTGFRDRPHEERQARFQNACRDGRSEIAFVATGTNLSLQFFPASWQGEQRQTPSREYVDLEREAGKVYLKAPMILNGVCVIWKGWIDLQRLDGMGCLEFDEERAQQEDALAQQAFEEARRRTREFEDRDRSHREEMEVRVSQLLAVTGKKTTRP
#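 CBF-beta (His) and RUNX1 (biotin), 30 nM each; 20 min preassociation; + compound, 15 min; + beads 50 ng each (Ni, streptavidin), 90 min; RT; AlphaScreen read.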
# Six1-Eya2 blk: qHTS Assay for Inhibitors of the Six1/Eya2 Interaction | activity change, % (no concentration beside the values) | AlphaScreen GST-Six1/His-Eya2 binding, biochemical; hits give low values | AID 651725, 2012 | hit rate 0.56% among 360,000; in the data active = activity change below about -65%; inconclusive = mostly about -30% to -63%; also: % is scaled to controls: 0 for no effect and ±100 for the full control effect
#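 Homogeneous AlphaScreen proximity assay pairing GST-Six1 with His-tagged Eya2 (added as 5X mix: 250 nM and 500 nM) in 50 mM Tris pH 8.0, 300 mM NaCl, 1 mM TCEP. Glutathione donor and nickel acceptor beads; 1 h, 37 °C, dark.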
# RORgamma inh: qHTS for inhibitors of ROR gamma transcriptional activity | Drosophila S2 Gal4-RORgamma UAS-luciferase reporter, 20 h | Potency, µM (highest dose often 53.6 µM), for the others: at the top dose activity change, negative = inhibition, actives largely listed as inhibitors | AID 2551, 2010 | Nuclear receptor ROR-gamma (Mus musculus), P51450 | hit rate 5.4% among 310,000; also: potency is read from the fitted curve at half-maximal effect; % is scaled to controls: 0 for no effect and ±100 for the full control effect; nearly all actives have a fitted effect of over 60% in size
#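 Drosophila Schneider cells stably carrying a metallothionein-driven Gal4 DBD–ROR gamma fusion and a UAS-Photinus luciferase reporter were exposed to compound for 1 hr, then induced with copper sulfate (700 uM final) for 20 hr at ambient temperature before luminescence reading.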
# CtBP-E1A blk: qHTS Assay for Inhibitors of the CtBP/E1A Interaction | CtBP / adenovirus E1A interaction (AlphaScreen) | AlphaScreen GST-E1A/His-CtBP binding, 1536-well; hits give low values | activity change, % (no concentration beside the values) | hit rate 0.49% among 340,000 | AID 651724, 2012; in the data active = activity change below about -65%; inconclusive = mostly about -30% to -63%; also: % is scaled to controls: 0 for no effect and ±100 for the full control effect
#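 AlphaScreen with 125 nM GST-E1A and 125 nM His-CtBP (5X stocks) in Tris pH 8.0, 300 mM NaCl, BSA, Tween 20, TCEP. Compounds preincubated 2 h at 37 deg C, then glutathione donor/nickel acceptor beads added for 1 h at 37 deg C in dark.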
# VP16 counter: VP16 counterscreen qHTS for inhibitors of ROR gamma transcriptional activity; Drosophila S2 Gal4-VP16 UAS-luciferase, luminescence, 20 h; Potency, µM (top dose mostly 53.6 µM), without a hit: at the highest dose activity, negative = inhibition, usual class: inhibitors; hit rate 3.5% among 310,000; AID 2546, 2010;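 also: Gal4-VP16 expression switched on by copper sulfate through the metallothionein promoter; potency is read from the fitted curve at half-maximal effect; % is scaled to controls: 0 for no effect and ±100 for the full control effect; nearly all actives have a fitted effect of over 50% in size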
# MBNL1-CUG inh: qHTS Assay for Inhibitors of MBNL1-poly(CUG) RNA binding; Muscleblind-like protein 1 (Homo sapiens), Q9NR56; TR-FRET MBNL1-His/biotin-(CUG)12 binding, 665/545 ratio; Potency, µM (series often up to 57.5 µM), inactives show at the highest dose activity change, negative = inhibition, hits mostly inhibitors; hit rate 0.036% among 280,000; active = well fitted inhibition curve with a large enough effect in the signal ratio, with a control signal flat, not every such curve was filed as active; inconclusive = small, poorly fitted or top-dose-only effect, or effect the other way, or a change in a side signal; inactive = no such curve, though single readings can be large or run the other way; the % refers to the signal ratio; also: potency is read from the fitted curve at half-maximal effect; % is scaled to controls: 0 for no effect and ±100 for the full control effect
#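 Inhibition of protein-RNA binding appears as loss of TR-FRET between terbium anti-His antibody on MBNL1-His and streptavidin-XL665 on biotin-(CUG)12. Activity is normalized to buffer-only and uninhibited-complex controls.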
# Active calls of the source: *; u = inconclusive; x = no result given; [ ] = dose if it differs, or a comment. Rows were chosen to be rich in hits. Some 5.5% of all compounds tested hit in one or more screens of this group. Unless noted, calls follow the shape of the dose curve; as a rule, active = well fitted curve in the direction sought with a large enough effect; inconclusive = small, poorly fitted or top-dose-only effect, or another doubt; inactive = no such curve, though single readings can be large; an effect the other way counts as inactive or inconclusive.
SMILES,CBFb-RUNX1 inh,Six1-Eya2 blk,RORgamma inh,CtBP-E1A blk,VP16 counter,MBNL1-CUG inh
O=C(O)COc1ccccc1/C=C1\SC(=S)N(NC(=O)c2ccccc2O)C1=O,x,-73.4*,x,-81.3*,x,x
CCc1nnc(N/N=C/c2ccc(-c3ccc([N+](=O)[O-])cc3)o2)n1N,-24.8%,-12.2,3.55µM*,-27.8,u,x
O=c1cc(-c2ccc(O)c(-c3c(O)cc(O)c4c(=O)cc(-c5ccc(O)cc5)oc34)c2)oc2cc(O)cc(O)c12,6.3%[2.36 µM],-21.5,1.9%,-68.1*,-8.5%,-16.8%
CC(C)Cn1c(Cc2ccccc2)n[nH]c1=S,-0.1%,1.4,4.47µM*,4.0,0.0%,-5.2%
O=C(COc1ccccc1Cl)NC(=S)Nc1ccc(CN2CCOCC2)cc1,4.1%,-10.8,-9.1%,-5.7,-4.3%,0.6%[11.5 µM]
O=[N+]([O-])c1ccc2nonc2c1Nc1ccccc1,x,-26.0,-6.0%,1.5,-5.6%,u
CNC(=S)N1N=C(c2cccs2)CC1c1ccc(F)cc1 (configuration not stated),x,15.4,u,22.2,19.8%,u
COc1ccc(CNc2ncnc3c2[nH]c2ccccc23)cc1,-9.2%,-14.4,u,-17.6,6.31µM*,x
Cc1cc(OC(C)C(=O)NCC2CCC(C(=O)O)CC2)c2c(C)c(C)c(=O)oc2c1 (configuration not stated),x,2.3,-22.1%,6.6,5.6%,12.6%
CCC(C)NC(=O)c1cccc(OCc2c(C)noc2C)c1 (configuration not stated),-5.6%,1.0,-31.3%,-17.1,2.6%,-5.6%
O=C1/C(=C/c2cccnc2)CC/C1=C\c1cccnc1,-13.4%,0.0,0.7%,0.8,-18.5%,-5.4%
COc1cccc(CNc2ccc(N3CCC(C)CC3)cc2)c1OC,u,-71.8*,-24.8%,-69.6*,-4.1%,-1.0%
N=C1SCC(=O)N1c1nc(-c2ccccc2)cs1,-1.7%,3.1,8.91µM*,8.6,-4.5%,-9.4%
Cc1cc(C(F)(F)F)nn1Cc1ccc(C(=O)NCc2ccco2)o1,-0.9%,-1.7,10µM*,1.3,u,-0.7%
CCO[C@H](c1cc(OC)cc([N+](=O)[O-])c1OC)[C@H](C)/C=C\CC(=O)OC,14.2%[13.1 µM],x,-12.1%[10 µM],x,5.5%[10 µM],x
COc1cccc(-c2csc(N3CCN(Cc4ccccc4)CC3)n2)c1,-6.8%,-10.8,12.6µM*,-10.3,u,9.0%
O=C(/C(N=Nc1cccc([N+](=O)[O-])c1)=C(/O)c1ccc(Br)cc1)C(F)(F)F,u,x,7.94µM*,x,4.47µM*,-1.9%
C=C(C)CNC(=S)Nc1cccc2cnccc12,3.1%,11.6,-17.6%,0.0,-23.0%,u
Cc1cccc(CCNS(=O)(=O)c2ccc3c(c2)NC(=O)CS3)c1,x,-0.3,-1.5%,x,4.6%,-15.1%
O=c1c2oc3ccccc3c2[nH]c(=S)n1-c1ccc(F)cc1,7.1%,-2.3,3.98µM*,7.9,u,u
Cc1ccccc1NC(=O)CCCSc1nc2ccccc2s1,-3.5%,4.3,12.6µM*,-9.8,2.51µM*,-15.1%
COC(=O)CSc1nc(NC(C)(C)C)nc(N(C)C)n1,-7.4%,0.2,-0.8%,-8.5,-15.4%,-6.1%
CN(Cc1nc(-c2cccnc2)no1)S(=O)(=O)c1ccc(Br)cc1,2.1%,9.8,40.3%,-1.9,11.2µM*,-10.7%
Cc1scc(C(=O)N/N=C/c2ccc(OCC(C)C)cc2)c1C,6.2%,-2.0,11.2µM*,-0.4,u,8.6%
